These results are taken from PubChem BioAssay (NCATS).

Molecules are shown by their SMILES. A number with no mark means an inactive call. Activity calls are given as the source filed them. Calls follow the shape of the dose curve; as a rule, active = well fitted inhibition curve with a large enough effect; inconclusive = small, poorly fitted or top-dose-only effect; inactive = flat fitted curve, though single readings scatter. Residues, ends and D or L forms follow the SMILES beside them. *: point of attachment. Cbz = O=C(OCc1ccccc1)*
Potency is read from the fitted curve at half-maximal effect.

Chain of ATP-dependent DNA helicase Q1 (Homo sapiens) (P46063 whole entry, looked up): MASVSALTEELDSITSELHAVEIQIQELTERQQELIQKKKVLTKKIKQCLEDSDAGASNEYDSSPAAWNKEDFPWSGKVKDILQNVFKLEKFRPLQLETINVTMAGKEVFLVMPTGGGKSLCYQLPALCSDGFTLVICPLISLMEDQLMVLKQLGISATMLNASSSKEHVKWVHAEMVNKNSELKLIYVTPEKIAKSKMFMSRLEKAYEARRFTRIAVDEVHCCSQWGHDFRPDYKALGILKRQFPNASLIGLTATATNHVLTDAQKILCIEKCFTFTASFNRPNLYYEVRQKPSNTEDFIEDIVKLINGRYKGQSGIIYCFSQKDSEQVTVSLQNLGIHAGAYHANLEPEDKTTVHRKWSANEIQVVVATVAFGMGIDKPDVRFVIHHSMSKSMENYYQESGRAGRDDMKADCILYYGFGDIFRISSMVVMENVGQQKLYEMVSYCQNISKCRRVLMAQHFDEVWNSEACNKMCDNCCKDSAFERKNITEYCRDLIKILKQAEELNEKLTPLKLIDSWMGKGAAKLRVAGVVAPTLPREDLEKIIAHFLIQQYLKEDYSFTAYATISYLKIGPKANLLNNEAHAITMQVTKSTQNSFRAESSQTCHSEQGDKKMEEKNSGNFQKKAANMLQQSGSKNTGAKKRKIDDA

The assay has as its target ATP-dependent DNA helicase Q1 (Homo sapiens) (UniProt P46063). Briefly: qHTS Validation Assay for Inhibitors of RecQ-Like Dna Helicase 1 (RECQ1) (AID 2353). As to conditions: recombinant RECQ1 helicase DNA unwinding assay; series mostly up to 25.6 µM; activity change, negative = inhibition: at the top concentration. From the text: Survival of cells and the faithful propagation of the genome depend on elaborate mechanisms of detecting and repairing DNA damage. Treatment of advanced cancer relies on radiation therapy or chemotherapy, which kill cancer cells by causing extensive DNA damage. It is often found, that cancer cells develop resistance to therapy through enhanced activity of DNA repair functions; this has led to an increased interest in developing drugs that interfere with DNA repair, which could sensitize cancer cells to conventional therapy.
This validation qHTS assay pertains to human RECQ1, which is important in resolving abnormal DNA structures formed during replication or homologous recombination. Shutting down the expression of RECQ1 leads to chromosomal instability and higher radiation sensitivity in cultured cells.
The validation assay was a fluorescence quenching based kinetic qHTS for RECQ1 Helicase DNA unwinding. The activity was measured as ATP-dependent separation of a 20-bp DNA duplex extended by 30-nt single-stranded tails (forked duplex). The forked DNA substrate was tagged with rhodamine fluorophore (carboxytetramethyl rhodamine, TAMRA) and BHQ-2 (Black Hole Quencher 2) dark quencher. Strand separation results in an increase in the fluorescence of TAMRA (excitation 525 nm, emission 598 nm). This substrate construct operates in a red-shifted region where very few compound library members have been noted to fluoresce (PubChem AIDs 593 and 594). An additional feature of the assay is the inclusion of 2.5 ug/ml poly (dIdC), to reduce interference by compounds such as DNA intercalators, a major source of false inhibitors.
Opher Gileadi, Structural Genomics Consortium, University of Oxford
Screening Center PI: Austin, C.P.
Screening Center: NIH Chemical Genomics Center [NCGC]
Three uL of reaction buffer (25 mM Tris-HCl (pH 8.0), 5 mM NaCl, 2 mM MgCl2, 1mM DTT, 0.01% Tween- 20, and 2.5 ug/ml poly(dI-dC), including enzyme (50 nM RECQ1T1), were dispensed into a 1536-well Greiner black assay plate via solenoid-valve based nanoliter dispensers. Compounds (23 nl each in columns 5-48) and control (23 nl each in column 2 as dose-response) were transferred via a Kalypsys pintool equipped with a 1536-pin array. The plates were incubated for 15 min at room temperature, and then 1 ul of substrates (200 nM DNA and 2 mM ATP, final concentrations) was added to start the reaction. The plate was transferred into a ViewLux high-throughput CCD imager where the reaction progress was measured in a discontinuous kinetic mode (two reads spaced 2 hours apart, with intermediate room temperature incubation of the covered assay plate) by using standard red-fluorescence optics (excitation filter 525 nm, emission filter 598 nm). Enzyme-free and vehicle (DMSO) controls were included for signal normalization.
`Nc1ccc(N2C(=O)c3ccccc3C2=O)c(Cl)c1`: the “activity change, negative = inhibition” value is -8.58%.
Turning to `C[C@H](NC(=O)/C(C#N)=C/c1ccc(O)c(O)c1)c1ccccc1`, the “activity change, negative = inhibition” value was -12.6%.
For `O=C(O)c1cc2cc(F)ccc2[nH]1`, the “activity change, negative = inhibition” value is -4.46%.
Regarding `CNc1ncnc2c1ncn2[C@H]1C[C@H](OP(=O)(O)O)[C@@H](COP(=O)(O)O)O1`, the “activity change, negative = inhibition” value was 4.09%.
On the same count and under the same terms, the same measure for `NC/C=C\C(=O)O`: -0.904%; for `CCC1(O)CC2CN(CCc3c([nH]c4ccccc34)[C@@](C(=O)OC)(c3cc4c(cc3OC)N(C=O)C3[C@]45CCN4CC=C[C@@](CC)([C@@H](OC(C)=O)[C@]3(O)C(=O)OC)[C@H]45)C2)C1` (stereo not given in full): -11.3%; for `O=c1[nH]c(=O)c2nc3ccccc3nc2[nH]1`: -4.29%.
`NCCNS(=O)(=O)c1cccc2c(Cl)cccc12`: the “activity change, negative = inhibition” value is 3.17%.
`C=C1C(=O)O[C@@H]2[C@H]3O[C@]3(C)CCC=C(C)CC[C@@H]12`: the “activity change, negative = inhibition” value was -1.85%.
In the case of `COC(=O)C(N)Cc1ccc(Cl)cc1` (stereo not given), the “activity change, negative = inhibition” value is -7.08%.
As to `CC(=O)N[C@@H](Cc1c[nH]c2ccccc12)C(=O)OCc1cc(C(F)(F)F)cc(C(F)(F)F)c1`, the “activity change, negative = inhibition” value is -8.75%.
As for `O=C1NC(=O)c2cc(Nc3ccccc3)c(Nc3ccccc3)cc21`, the “activity change, negative = inhibition” value is -20.6%.
Regarding `CCCCCC(O)CCCC(=O)O` (stereo not given), the “activity change, negative = inhibition” value was -7.5%.
For the compound `CNC(=O)c1cc2c(cn1)[nH]c1ccccc12`, the “activity change, negative = inhibition” value was 4.51%.
On to `CN1CCC2(CCN3CCc4c(oc5ccccc45)C3C2)N(C)C1=O` (stereo not given), for which the “activity change, negative = inhibition” value is -1.33%.
As for `COc1cc(/C=C(\C#N)C(=O)c2ccc(O)c(O)c2)cc(I)c1O`, the Potency is 4.47 µM (active).
As for `CC(C)(C)c1cc(/C=C(\C#N)C(N)=S)cc(C(C)(C)C)c1O`, the “activity change, negative = inhibition” value is -11.1%.
In the case of `NC(N)=[N+]1CCc2ccccc2C1`, the “activity change, negative = inhibition” value is -8.67%.
In the case of `CCCn1c(=O)c2[nH]c(-c3ccc(S(=O)(=O)O)cc3)nc2n(CCC)c1=O`, the “activity change, negative = inhibition” value is 1.93%.
As to `COc1ccccc1N1CCN(CCN(C(=O)c2ccc(F)cc2)c2ccccn2)CC1`, the “activity change, negative = inhibition” value was 4.03%.
As to `Cc1cccc(C(=O)NCN2CCN(c3ccccc3C#N)CC2)c1`, the “activity change, negative = inhibition” value was -3.46%.
Take `COc1ccc2c(c1)CCC1C2CC[C@@]2(C)C1CC[C@@H]2NCCCCCCN1C(=O)C=CC1=O` (stereo not given in full): the “activity change, negative = inhibition” value is -3.16%.
For the compound `NC1(C(=O)O)CC1`, the “activity change, negative = inhibition” value was -8.39%.
As to `CN(C)CCC(c1ccc(Br)cc1)c1ccccn1` (stereo not given), the “activity change, negative = inhibition” value was 0.214%.
With `Cc1nc(N=Nc2cc(S(=O)(=O)O)c3cc([N+](=O)[O-])cc(S(=O)(=O)O)c3c2)c(COP(=O)(O)O)c(C=O)c1O`, the Potency is 11.2 µM (active).
For `N[C@H](C(=O)O)c1cc(O)cc(O)c1`, the “activity change, negative = inhibition” value was -1.46%.
As for `CC(N)(Cc1ccc(O)c(O)c1)C(=O)O` (stereo not given), the “activity change, negative = inhibition” value is 0.13%.
As for `CCN(CC)CCOC(=O)c1cc(Cl)c(N)cc1OC`, the “activity change, negative = inhibition” value is 4.39%.
Regarding `COc1cccc(OC)c1OCCNCC1CSc2ccccc2O1` (stereo not given), the “activity change, negative = inhibition” value was -0.324%.
On the same count and under the same terms, as for `Nc1ncnc2c1c(-c1ccc(Oc3ccccc3)cc1)cn2C1CCCC1`, the figure is -13.6%.
On the same count and under the same terms, as for `Nc1ncnc2c1ncn2C1CCCO1` (stereo not given), the figure is -8.24%; as for `NC(N)=NC(N)=Nc1cccc(Cl)c1`, 3.04%; as for `CC(C)[C@H](NC(=O)OCc1ccccc1)C(=O)N[C@H](C=O)Cc1ccccc1` (Cbz-Val-Phe-aldehyde), -5.65%.
In the case of `CSC(N)=NCCC[C@H](N)C(=O)O`, the “activity change, negative = inhibition” value was -2.89%.
On to `C#CCn1c(=O)c2c(ncn2C)n(C)c1=O`, for which the “activity change, negative = inhibition” value is -1.02%.
Take `OCC1NCC(O)C(O)C1O` (stereo not given): the “activity change, negative = inhibition” value is 3.07%.
On to `Cn1c(=O)[nH]c2ncn(C)c2c1=O`, for which the “activity change, negative = inhibition” value is -6.14%.
For `Cn1c(=O)c2[nH]c(C3CCCC3)nc2n(C)c1=O`, the “activity change, negative = inhibition” value is -4.21%.
For the compound `C[C@@H](NCCc1ccc(O)cc1)[C@@H](O)c1ccc(O)cc1`, the “activity change, negative = inhibition” value was -2.62%.
Take `CCCCCCN(CCCCCC)C(=O)Cc1c(-c2ccc(F)cc2)[nH]c2ccccc12`: the “activity change, negative = inhibition” value is -20.2%.
